Source: PubChem BioAssay (NCATS)
Inconclusive results are not listed. Active and inactive are the calls of the source. The call rests on the fitted dose curve; in most records, active means well fitted inhibition curve with a large enough effect; inconclusive means small, poorly fitted or top-dose-only effect; inactive means flat fitted curve, though single readings scatter.

Test: qHTS to identify inhibitors of the type 1 interferon - major histocompatibility complex class I in skeletal muscle: primary screen against the NCATS Pharmaceutical Collection (AID 1347407);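 further: luminescence of HiBiT knocked into endogenous HLA-B as interferon-induced MHC class I level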
Conditions: human skeletal muscle cells, IFN-b-induced MHC-I HiBiT luminescence, 24 h; series mostly up to 45.9 µM; activity change, negative = inhibition: at the top concentration
How it was run: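 HLA-B HiBiT myoblasts, dexamethasone-free growth medium + 4 ng/ml IFN-b; compounds pinned 1 h after seeding, […] from 46 uM; 24 h, 37 C, 5% CO2; lytic HiBiT detection, 10 min RT, luminescence.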
On the % scale 0 is the no-effect control and ±100 the full control effect.

| SMILES | activity change, negative = inhibition |
| --- | --- |
| C[C@@H]1CC[C@@]2(OC1)O[C@H]1C[C@H]3[C@@H]4CC[C@H]5C[C@@H](O)CC[C@]5(C)[C@H]4CC(=O)[C@]3(C)[C@H]1[C@@H]2C | -0.255% [at 3.83 µM] (inactive) |
| OCCN1CCN(CCCN2c3ccccc3Sc3ccc(Cl)cc32)CC1 | -24.5% (inactive) |
| CN(C)CCCN1c2ccccc2Sc2ccc(Cl)cc21 | -12% (inactive) |
| CC12CCC(CC1)C(C)(C)O2 | -0.113% (inactive) |
| CC1CC(OC(=O)C(O)c2ccccc2)CC(C)(C)N1C (centres undefined) | -4.89% (inactive) |
| CN(C)CCN(Cc1ccccc1)c1ccccn1 | 0.193% (inactive) |
| NS(=O)(=O)c1cc2c(cc1Cl)NC(CSCc1ccccc1)=NS2(=O)=O | 1.93% (inactive) |
| C/C(=C(\CCOP(=O)(O)O)SC(=O)c1ccccc1)N(C=O)Cc1cnc(C)nc1N | -12.9% [at 3.83 µM] (inactive) |
| O=c1cc[nH]c(=O)[nH]1 | -5.7% (inactive) |
| Cc1ncc([N+](=O)[O-])n1CC(O)CCl (centres undefined) | -2.64% (inactive) |
| O=C(O)c1ccccc1O | -7.88% (inactive) |
| CC(O)COc1ccccc1 (centres undefined) | -6.42% (inactive) |
| COC(=O)C1=C(C)NC(C)=C(C(=O)OC)C1c1ccccc1[N+](=O)[O-] | -21.8% (inactive) |
| Cc1cc2c(cc1S(N)(=O)=O)S(=O)(=O)CCC2 | 1.46% (inactive) |
| CO/N=C(\C(=O)N[C@@H]1C(=O)N2C(C(=O)O)=C(CSc3nc(=O)c(O)nn3C)CS[C@H]12)c1csc(N)n1 | -12.8% (inactive) |
| O=C(O)Cc1sc(-c2ccccc2)nc1-c1ccc(Cl)cc1 | -4.47% (inactive) |
| CNCCC(Oc1ccc(C(F)(F)F)cc1)c1ccccc1 (centres undefined) | -24.8% (inactive) |
| CCCCOC(=O)c1ccc(O)cc1 | -2.4% (inactive) |
| CCCCCCCCCCCCCCCC(=O)NCCO | -8.46% (inactive) |
